In all, about 5,500 compounds went through this assay and about 2,000 (36%) were called active. Not shown: some 18% with an inconclusive outcome. Cut-off read from the data, not from the text of the source: active = normalized growth mostly below about 0.91 (no sharp cut-off); inconclusive = no clear call, values can overlap the other calls; inactive = mostly above about 0.92. The list shows a part of the results.
Assay: chemical genetic growth profiling, strain panel (AID 1159580);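 note: tested at 20 µM; growth read once vehicle control cultures reached saturation at 30 °C; 1 = growth at the plate median or of vehicle wells; lower values mean less growth of the strain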
Conditions: growth OD

Measured: normalized growth

CCN1CCCC(OC(=O)C(c2ccccc2)c2ccccc2)C1 (centres undefined)
inactive: S. cerevisiae deletion strains, locus YJR075W, strain HOC1, stronger effect = lower value 1 | S. cerevisiae deletion strains, locus YKL009W, strain mrt4, stronger effect = lower value 1.02 | S. cerevisiae deletion strains, locus YKL068W, stronger effect = lower value 0.999 | S. cerevisiae deletion strains, locus YKL085W, strain MDH1 (second series), stronger effect = lower value 1.01 | S. cerevisiae deletion strains, locus YKL085W, strain MDH1, stronger effect = lower value 1.01 | S. cerevisiae deletion strains, locus YKL160W, strain elf1, stronger effect = lower value 0.983 | S. cerevisiae deletion strains, locus YKL190W, strain CNB1, stronger effect = lower value 1.01 | S. cerevisiae deletion strains, locus YKR001C, strain vps1, stronger effect = lower value 1.02 | S. cerevisiae deletion strains, locus YKR026C, strain gcn3, stronger effect = lower value 0.996 | S. cerevisiae deletion strains, locus YKR091W, strain srl3, stronger effect = lower value 0.992 | S. cerevisiae deletion strains, locus YLL001W, strain dnm1, stronger effect = lower value 0.971 | S. cerevisiae deletion strains, locus YLL026W, stronger effect = lower value 0.992 | S. cerevisiae deletion strains, locus YLL041C, strain sdh2, stronger effect = lower value 0.987 | S. cerevisiae deletion strains, locus YLR027C, strain aat2, stronger effect = lower value 0.983 | S. cerevisiae deletion strains, locus YLR039C, strain RIC1, stronger effect = lower value 1.07 | S. cerevisiae deletion strains, locus YLR058C, strain SHM2, stronger effect = lower value 1.01 | S. cerevisiae deletion strains, locus YLR102C, strain apc9, stronger effect = lower value 1.01 | S. cerevisiae deletion strains, locus YLR113W, strain HOG1, stronger effect = lower value 0.958 | S. cerevisiae deletion strains, locus YLR221C, strain rsa3, stronger effect = lower value 0.991 | S. cerevisiae deletion strains, locus YLR258W, strain gsy2, stronger effect = lower value 0.977 | S. cerevisiae deletion strains, locus YLR262C, strain YPT6 (second series), stronger effect = lower value 1.02 | S. cerevisiae deletion strains, locus YLR262C, strain YPT6, stronger effect = lower value 1.08 | S. cerevisiae deletion strains, locus YLR268W, strain sec22, stronger effect = lower value 1.01 | S. cerevisiae deletion strains, locus YLR320W, strain mms22, stronger effect = lower value 0.982 | S. cerevisiae deletion strains, locus YLR330W, strain CHS5, stronger effect = lower value 1.02 | S. cerevisiae deletion strains, locus YLR342W, strain FKS1 (second series), stronger effect = lower value 1.01 | S. cerevisiae deletion strains, locus YLR342W, strain FKS1, stronger effect = lower value 0.985 | S. cerevisiae deletion strains, locus YLR357W, strain rsc2, stronger effect = lower value 0.933 | S. cerevisiae deletion strains, locus YLR370C, strain arc18, stronger effect = lower value 0.994 | S. cerevisiae deletion strains, locus YLR371W, strain rom2, stronger effect = lower value 1.01 | S. cerevisiae deletion strains, locus YLR384C, strain iki3, stronger effect = lower value 0.983 | S. cerevisiae deletion strains, locus YLR418C, strain cdc73, stronger effect = lower value 0.998 | S. cerevisiae deletion strains, locus YML016C, strain PPZ1, stronger effect = lower value 1 | S. cerevisiae deletion strains, locus YML032C, strain rad52, stronger effect = lower value 1.01 | S. cerevisiae deletion strains, locus YML120C, strain ndi1, stronger effect = lower value 0.961 | S. cerevisiae deletion strains, locus YML124C, strain tub3, stronger effect = lower value 1 | S. cerevisiae deletion strains, locus YMR058W, strain fet3, stronger effect = lower value 0.982 | S. cerevisiae deletion strains, locus YMR078C, strain ctf18, stronger effect = lower value 1 | S. cerevisiae deletion strains, locus YMR125W, strain sto1, stronger effect = lower value 0.977 | S. cerevisiae deletion strains, locus YMR129W, stronger effect = lower value 0.969 | S. cerevisiae deletion strains, locus YMR205C, strain PFK2, stronger effect = lower value 0.984 | S. cerevisiae deletion strains, locus YMR223W, strain ubp8, stronger effect = lower value 1.01 | S. cerevisiae deletion strains, locus YMR231W, strain pep5, stronger effect = lower value 0.998 | S. cerevisiae deletion strains, locus YMR307W, strain GAS1, stronger effect = lower value 1.09 | S. cerevisiae deletion strains, locus YNL067W, strain RPL9B, stronger effect = lower value 1.01 | S. cerevisiae deletion strains, locus YNL071W, strain lat1, stronger effect = lower value 0.973 | S. cerevisiae deletion strains, locus YNL153C, strain GIM3, stronger effect = lower value 0.992 | S. cerevisiae deletion strains, locus YNL183C, strain NPR1, stronger effect = lower value 0.943 | S. cerevisiae deletion strains, locus YNL209W, strain ssb2, stronger effect = lower value 1.01 | S. cerevisiae deletion strains, locus YNL233W, strain BNI4, stronger effect = lower value 1.01 | S. cerevisiae deletion strains, locus YNL248C, strain rpa49, stronger effect = lower value 0.989 | S. cerevisiae deletion strains, locus YNL250W, strain rad50, stronger effect = lower value 1 | S. cerevisiae deletion strains, locus YNL271C, strain bni1, stronger effect = lower value 1.01 | S. cerevisiae deletion strains, locus YNL298W, strain CLA4, stronger effect = lower value 1.01 | S. cerevisiae deletion strains, locus YNL307C, strain MCK1, stronger effect = lower value 1.01 | S. cerevisiae deletion strains, locus YNL322C, strain KRE1 (second series), stronger effect = lower value 0.992 | S. cerevisiae deletion strains, locus YNL322C, strain KRE1, stronger effect = lower value 1.01 | S. cerevisiae deletion strains, locus YNR049C, strain mso1, stronger effect = lower value 0.981 | S. cerevisiae deletion strains, locus YNR052C, strain pop2, stronger effect = lower value 1.02 | S. cerevisiae deletion strains, locus YOL006C, strain TOP1, stronger effect = lower value 0.982 | S. cerevisiae deletion strains, locus YOL012C, strain htz1 1.06 | S. cerevisiae deletion strains, locus YOL147C, strain pex11, stronger effect = lower value 1 | S. cerevisiae deletion strains, locus YOR001W, strain rrp6, stronger effect = lower value 0.973 | S. cerevisiae deletion strains, locus YOR061W, strain CKA2, stronger effect = lower value 1.01 | S. cerevisiae deletion strains, locus YOR069W, strain VPS5, stronger effect = lower value 1.01 | S. cerevisiae deletion strains, locus YOR070C, strain gyp1, stronger effect = lower value 0.998 | S. cerevisiae deletion strains, locus YOR080W, strain dia2, stronger effect = lower value 0.975 | S. cerevisiae deletion strains, locus YOR083W, strain WHI5, stronger effect = lower value 0.98 | S. cerevisiae deletion strains, locus YOR106W, strain vam3, stronger effect = lower value 0.988 | S. cerevisiae deletion strains, locus YOR136W, strain idh2, stronger effect = lower value 1 | S. cerevisiae deletion strains, locus YOR144C, strain elg1, stronger effect = lower value 0.996 | S. cerevisiae deletion strains, locus YOR184W, strain ser1, stronger effect = lower value 1.04 | S. cerevisiae deletion strains, locus YOR231W, strain MKK1, stronger effect = lower value 0.983 | S. cerevisiae deletion strains, locus YOR265W, strain rbl2, stronger effect = lower value 0.995 | S. cerevisiae deletion strains, locus YOR270C, strain vph1, stronger effect = lower value 0.987 | S. cerevisiae deletion strains, locus YOR290C, strain snf2, stronger effect = lower value 0.98 | S. cerevisiae deletion strains, locus YOR316C, strain cot1, stronger effect = lower value 1.01 | S. cerevisiae deletion strains, locus YPL051W, strain arl3, stronger effect = lower value 0.988 | S. cerevisiae deletion strains, locus YPL055C, strain LGE1, stronger effect = lower value 0.996 | S. cerevisiae deletion strains, locus YPL078C, strain atp4, stronger effect = lower value 0.974 | S. cerevisiae deletion strains, locus YPL106C, strain sse1, stronger effect = lower value 0.97 | S. cerevisiae deletion strains, locus YPL240C, strain hsp82, stronger effect = lower value 0.991 | S. cerevisiae deletion strains, locus YPL256C, strain CLN2, stronger effect = lower value 0.979 | S. cerevisiae deletion strains, locus YPR119W, strain clb2, stronger effect = lower value 1.01 | S. cerevisiae deletion strains, locus YPR141C, strain kar3, stronger effect = lower value 1 | S. cerevisiae deletion strains, locus YPR163C, strain tif3, stronger effect = lower value 1 | S. cerevisiae deletion strains, locus YPR167C, strain met16, stronger effect = lower value 1.01 | S. cerevisiae deletion strains, strain wtn01, stronger effect = lower value 1 | S. cerevisiae strains, strain wild type, stronger effect = lower value 1.01
